Source: PubChem BioAssay (NCI)
Compounds without any hit were thinned out: in the full panel of roughly 83,000, 20% have a hit.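 Step 1: grow cells in 96-well plates. Step 2: add test compound at a single concentration. Step 3: incubate 48 h. Step 4: record percent growth.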 A number with no mark means an inactive call. Calls of active or inactive are those of the source. The calls were made as follows: active = growth percent below 10; inactive = the rest.

Assays:
Assay in all cases: NCI-60 one-dose screen, 48 h (100 = growth as untreated, 0 = no growth, -100 = all killed)
Details in all cases: 10 µM unless noted
[1] = system: HCT-15 colon
[2] = system: HT29 colon
[3] = system: SNB-75 CNS
[4] = system: SNB-19 CNS
[5] = system: U251 CNS
[6] = system: PC-3 prostate
[7] = system: SK-MEL-5 melanoma
[8] = system: UACC-62 melanoma
[9] = system: LOX IMVI melanoma
[10] = system: SK-MEL-28 melanoma

Structure (SMILES)	growth [1]	growth [2]	growth [3]	growth [4]	growth [5]	growth [6]	growth [7]	growth [8]	growth [9]	growth [10]
CCN1C(=O)C(C)C=C(C)C=C1C (stereo not given)	99.9%	111%	104%	109%	111%	123%	98.1%	103%	103%	116%
CN1CCCN(CCNc2nccc(-c3c(-c4cccc(O)c4)nc4sccn34)n2)S1(=O)=O	33.7%	38.7%	12.9%	99.4%	56.6%	30.3%	37.7%	-12.6% (active)	14.2%	18.1%
O=C(CCl)Nc1ccc2c(c1)C(=O)c1ccccc1C2=O	-38.8% (active)	-63.6% (active)	41.7%	36.9%	-56.3% (active)	-12.6% (active)	-82.8% (active)	-54.9% (active)	-81% (active)	35.4%
CCN(CC)CCCC(C)Nc1c(-c2ccccc2)cnc2cc(Cl)ccc12 (stereo not given)	29.5%	-33.5% (active)	132%	101%	58.1%	64.5%	55.3%	97.2%	19.2%	15.3%
CCOC(=O)Cn1c(-c2nonc2NC(=O)c2ccccc2F)nc2ccccc21	29.2%	27.4%	70.1%	47.1%	28.1%	44.7%	32.4%	42.4%	10.3%	71.1%
O=C(Nc1cccc(N=Cc2c(O)ccc3ccccc23)c1)c1ccccc1	93.6%	90.9%	77.9%	101%	92.6%	86.9%	91.3%	94.4%	96.1%	107%
O=C1C(Cl)=C(Nc2cccc3ccccc23)C(=O)c2ccccc21	70%	90.3%	81.6%	92.6%	75.6%	43%	60.9%	55.1%	32.7%	91.4%
CN1C(=O)N(C)C2C1NN=c1s/c(=C\c3ccsc3)c(=O)n12 (stereo not given)	24.7%	9.4% (active)	-7.65% (active)	39.6%	30.6%	38.5%	41.6%	28.3%	37.7%	67.8%
COc1cnc2c(c1)C(=O)c1c-2n(CCCN2CCCC2)c(=O)c2cc(Cl)ccc12	39.4%	-72.8% (active)	19.2%	28.7%	20.1%	20.4%	14.7%	21.1%	12.5%	85.1%
COc1ccc(CNc2c3ccccc3nc3ccccc23)cc1F	11%	12.2%	42.5%	28%	26.9%	30.4%	36.5%	42.4%	1.25% (active)	46.7%
CCn1c(Cc2ccccc2Nc2c(Cl)cccc2Cl)nnc1SCC(=O)Nc1cccc(OC)c1	78.9%	68.6%	86.2%	79.4%	86.1%	56.1%	91.6%	33.6%	79.9%	96.4%
CNC(=O)c1c(NC(=O)c2cccc(C(F)(F)F)c2)sc2c1CCC(=O)C2	-37% (active)	4.59% (active)	-7.71% (active)	13.8%	2.7% (active)	-46.4% (active)	-68.3% (active)	-41.1% (active)	-49.6% (active)	7.1% (active)
Nc1ccc(C2=NNC(=O)Cc3cc4c(cc32)OCCO4)cc1Cl	28.9%	9.09% (active)	-1.14% (active)	57.5%	39.1%	53%	29.8%	38%	39%	56.4%
CCCCCCCCCCCCCCCCCC(=O)[O][Sn]([CH2]CCC)([CH2]CCC)[CH2]CCC	-82.6% (active)	-52.2% (active)	-96.8% (active)	-70.9% (active)	-89.3% (active)	-69.3% (active)	-99.9% (active)	-60.6% (active)	-92.7% (active)	-94.8% (active)
CCN1C(=O)N(CC)C2C1NN=c1s/c(=C\c3ccc(Br)cc3)c(=O)n12 (stereo not given)	11.4%	5.08% (active)	26.2%	21.4%	16.5%	18.6%	-4.8% (active)	39.9%	25.1%	59.9%
COc1ccc(-n2c(COc3ccc(F)cc3)n[nH]c2=S)cc1	114%	103%	97.7%	106%	97.4%	154%	105%	98.6%	104%	127%
CC(C)OC1OC(OC(C)C)C(OC(C)C)OC1OC(C)C (stereo not given)	98.1%	95.8%	99%	90.9%	90.3%	91.8%	110%	85.9%	102%	106%
COc1cc(C2CC(c3ccccc3)=NN2C=O)ccc1Oc1nc2c(c(=O)n(C)c(=O)n2C)n1C (stereo not given)	87.9%	69.9%	92%	61.9%	86.5%	72.8%	59.2%	86.2%	55%	95.1%
O=C(N/N=C\c1cc(Br)ccc1O)c1ccncc1	21.4%	36.3%	76.4%	53.7%	28.6%	48.3%	39.8%	1.24% (active)	18%	45.8%
COc1ccc(-c2cc(C(=O)Nc3ccc(Br)cc3)nc3[nH]c(=O)sc23)cc1	37%	50.1%	78.4%	36.5%	28.8%	34.8%	8.56% (active)	8.05% (active)	36.7%	38.5%
C[Si](C)(C)C(c1ccccc1)c1ccccc1	91.8%	101%	102%	111%	100%	80.3%	115%	108%	95.9%	115%
CCCCCCCCCCCC1=NC(C)(C)CN1CCO	18%	-25.2% (active)	65.2%	100%	21.8%	42.5%	58.9%	-14.3% (active)	6.59% (active)	68.5%
CNC(=O)OC1C(O[C@H]2C[C@H]3[C@@H]4CC=C5C[C@@H](O)CC[C@]5(C)[C@H]4CC[C@]3(C)[C@H]2[C@H](C)C(=O)CCC(C)C)OCC(O)C1OC1OCC(O)C(O)C1OC(=O)c1ccc(OC)cc1 (stereo not given in full)	0.802% (active)	14.7%	18.4%	23.2%	1.48% (active)	-21.8% (active)	-27.9% (active)	-27.6% (active)	-31.3% (active)	-53.3% (active)
CCn1c(Cc2ccccc2Nc2c(Cl)cccc2Cl)nnc1SCC(=O)Nc1ccccc1C(F)(F)F	84.6%	81.8%	92.9%	86.5%	93.3%	67.4%	92%	63.1%	93.9%	107%
Cn1cnc([N+](=O)[O-])c1S(=O)(=O)Oc1ccccc1	55%	88.7%	103%	102%	90.5%	86.5%	99.6%	99.4%	59.5%	106%
CCCC(CCC)(C(N)=O)C(=O)O	105%	101%	104%	112%	106%	121%	110%	106%	93.5%	113%
CC(=O)c1ccc(Br)c([N+](=O)[O-])c1	104%	98%	92.7%	98.7%	104%	104%	99.9%	111%	90%	118%
O=C(/C=C/c1ccco1)c1ccccc1O	93.1%	112%	108%	102%	109%	95.9%	111%	103%	95.2%	111%
